FXN GAA850 act: frataxin GAA850 promoter activation. HEK293 lucGAA850 FXN promoter luciferase reporter, 24 h; percent of 10 µM SAHA response. activation, % at 6 µM. 0.56% of 360,000 active. AID 540364;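 active = activation above the average of all compounds screened plus 3 SD, cutoff fixed separately per campaign, cut at about 7.5% in these data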;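 also: 0% = DMSO wells and 100% = 10 µM SAHA wells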
esBAF inh: blocks esBAF chromatin remodeling in mouse ES cells. Bmi1-luciferase knock-in reporter, 24 h; 100% = twice the neutral-well signal. reporter increase, % at 12.5 µM. 2% of 350,000 active. AID 602393; in the data active = activation above about 40%; inconclusive = no clear call, values can overlap the other calls;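 also: 0% = median of the plate's neutral control wells and 100% = double that signal; a rise in the Bmi1 reporter signal indicates esBAF inhibition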
AHR act: human AHR activation; P35869; AHR-responsive luciferase reporter cells, luminescence; 2.5% of 320,000 active; activation, % at 5 µM; AID 2796; in the data active = activation above about 47%;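 also: 0% = vehicle wells and 100% = reference agonist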
Target sequence (P35869 whole entry, looked up): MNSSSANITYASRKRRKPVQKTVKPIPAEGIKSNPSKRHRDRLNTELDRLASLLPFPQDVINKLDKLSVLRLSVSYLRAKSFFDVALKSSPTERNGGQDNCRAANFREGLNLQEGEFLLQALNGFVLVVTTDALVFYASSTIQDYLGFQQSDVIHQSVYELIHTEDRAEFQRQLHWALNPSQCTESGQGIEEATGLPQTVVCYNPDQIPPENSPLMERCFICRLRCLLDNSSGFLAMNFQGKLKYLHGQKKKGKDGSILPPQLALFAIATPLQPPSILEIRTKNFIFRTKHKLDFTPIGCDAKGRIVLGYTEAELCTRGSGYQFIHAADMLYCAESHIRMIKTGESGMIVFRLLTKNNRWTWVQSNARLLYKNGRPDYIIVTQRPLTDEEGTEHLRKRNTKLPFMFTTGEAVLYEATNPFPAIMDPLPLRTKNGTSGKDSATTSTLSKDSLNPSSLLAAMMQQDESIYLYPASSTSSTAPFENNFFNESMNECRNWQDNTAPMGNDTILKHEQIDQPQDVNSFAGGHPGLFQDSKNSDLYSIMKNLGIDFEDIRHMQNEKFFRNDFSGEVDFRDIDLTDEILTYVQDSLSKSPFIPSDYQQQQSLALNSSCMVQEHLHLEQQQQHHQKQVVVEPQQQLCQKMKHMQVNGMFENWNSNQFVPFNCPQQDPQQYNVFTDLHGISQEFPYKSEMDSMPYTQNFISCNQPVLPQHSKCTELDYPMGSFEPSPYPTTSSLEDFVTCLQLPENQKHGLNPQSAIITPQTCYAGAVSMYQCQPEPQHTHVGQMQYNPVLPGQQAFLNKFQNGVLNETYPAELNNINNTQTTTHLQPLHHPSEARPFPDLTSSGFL
MITF act: activators of MITF-driven TRPM1 promoter activity in SK-MEL-5 cells | SK-MEL-5 TRPM1-promoter luciferase, 24 h; % of positive control, neutral wells = 0 | activation, % at 12.5 µM | 0.75% of 300,000 active;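 active = mean activation of at least 80% with every replicate also reaching 80%; inconclusive = mean reaches 80% but some replicate falls short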;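 also: 0% = neutral control wells and 100% = parthenolide positive control wells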
Wnt bcat act: activators of Wnt/beta-catenin signaling | 1.2% of 300,000 active | Wnt/beta-catenin reporter cell assay, activator, plate reader | AID 743398 | activation, % at 9.35 µM; in the data active = activation above about 30%, passing the limit was not always enough; inconclusive = no clear call, values can overlap the other calls;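 also: 0% = neutral control wells and 100% = positive control wells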
Active calls of the source: *; ? = inconclusive; · = no result given. Only some compounds are listed: those with a hit (about 4.2% of all), similar ones and a draw of the others.

SMILES	FXN GAA850 act	esBAF inh	AHR act	MITF act	Wnt bcat act
Cc1cc(NC(=O)c2nn(C)c(C)c2Br)no1	4	23	63*	40	-1
CCCC(=O)Nc1cc(-c2nc3ncccc3o2)ccc1Cl	1	4	75*	-1	0
Cc1ccc(S(=O)(=O)N(C)C[C@@H]2OCCCC[C@@H](C)Oc3ccc(NC(=O)CCC(F)(F)F)cc3C(=O)N([C@@H](C)CO)C[C@@H]2C)cc1	·	8	·	·	·
Cc1cccc(NC(=S)N/N=C/c2ccc([N+](=O)[O-])s2)c1	3	·	71*	-50	·
Clc1ccc(Oc2cnc3ccccc3n2)cc1	-2	10	8	60	3
Nc1nnc(-c2ccc(F)cc2)s1	3	16	3	11	·
COCC(=O)Nc1ccc2c(c1)OC[C@@H](C)N(Cc1cncnc1)C[C@H](C)[C@@H](OC)CN(C)C2=O	·	-2	·	·	·
CCn1nc(NC(=O)c2cccnc2)c2cc3ccccc3nc21	-3	2	64*	·	·
C(=C\c1nccc2c1[nH]c1ccccc12)/c1ccccc1	0	26	62*	5	12
CCC(=O)Nc1ccc(-c2ccc(N3CCC(C)CC3)nn2)cc1	4	48*	-4	89*	·
CSc1nc2c(c(=O)[nH]1)C(c1ccncc1)C(C(=O)OC(C)C)=C(C)N2 (configuration not stated)	-1	·	51*	-3	·
CCCc1nc2c(C)cc(C)cc2c(N)c1CC	-1	-11	47*	2	·
O=C(OCC(=O)c1cccc2ccccc12)c1ccc(CO)cc1	7	·	0	137*	9
FC(F)Oc1ccc(-c2csc(=Nc3cccnc3)n2CC2CCCO2)cc1 (configuration not stated)	-1	-19	48*	-15	-1
Cc1ccc(S(=O)(=O)N[C@H]2CC[C@H](CC(=O)N3CCN(c4ccccc4)CC3)O[C@@H]2CO)cc1	·	4	·	·	·
Cc1cc(NC(=O)c2ccc3[nH]c(C)c(C)c3c2)ccn1	0	40	·	16	3
CN(C)/C=C(\C#N)C(=O)Nc1ccc(F)c(Cl)c1	2	·	19	·	37*
CS(=O)(=O)Nc1ccc2c(c1)[C@@H]1C[C@H](CC(=O)NC3CCCC3)O[C@H](CO)[C@@H]1O2	·	-5	·	·	·
COc1ccc(N2Cc3ccccc3C2=O)cc1	1	-14	2	11	11
Cc1ccc(S(=O)(=O)Nc2ccc3c(c2)CC(=O)N([C@@H](C)CO)C[C@H](C)[C@@H](CN(C)S(=O)(=O)c2ccc(F)cc2)O3)cc1	·	0	·	·	·
CCOC(=O)c1c(C)[nH]c(N=Nc2ccccc2Cl)c1C	6	64*	15	65	46*
Cc1c(C(=O)Nc2nnc(C(F)(F)F)s2)oc2ccccc12	-1	1	13	67	3
O=C(NC(=S)Nc1cccnc1Cl)c1ccc(Cl)cc1	3	?	21	34	36*
Cc1nc2ccc(NC(=O)c3cccs3)cc2s1	6	·	2	121*	25
COC(=O)N(C)C[C@@H]1OCc2ccccc2-c2ccccc2C(=O)N([C@@H](C)CO)C[C@@H]1C	·	4	·	·	·
SMILES	FXN GAA850 act	esBAF inh	AHR act	MITF act	Wnt bcat act
CCc1ccc2nc(NC(=O)C3CSC4(C)CCC(=O)N34)sc2c1 (configuration not stated)	3	·	66*	49	26
C[C@@H]1CN([C@@H](C)CO)C(=O)c2cc(NS(C)(=O)=O)ccc2O[C@@H](C)CCCCO[C@@H]1CN(C)C(=O)Nc1ccccc1	·	-3	·	·	·
COc1cccc(/C=N/Nc2ncnc3scc(-c4ccccc4)c23)c1OC	-2	2	53*	4	-2
Cc1ccc(NC(=O)CCC(=O)NNC(=O)COc2ccc([N+](=O)[O-])cc2)cc1C	1	·	53*	-10	-1
Cc1c(C(=O)OCC(=O)Nc2ccc(N3CCOCC3)cc2)oc2ccccc12	2	4	3	-11	0
CN1C(=O)c2ccccc2N(C)C1c1ccc(F)cc1 (configuration not stated)	-1	0	·	·	0
C[C@H]1CN([C@@H](C)CO)C(=O)c2cccc(NS(=O)(=O)c3cn(C)cn3)c2O[C@@H]1CN(C)CC1CC1	·	2	·	·	·
COc1ccc(-c2ccc3c(c2)O[C@H](CN(C)C(=O)Nc2ccccc2F)[C@H](C)CN([C@@H](C)CO)S3(=O)=O)cc1	·	-2	·	·	·
CC(Sc1nc2ccccc2c(=O)n1C)C(=O)Nc1ccc2c(c1)OCCO2 (configuration not stated)	2	-12	1	-19	-5
N#Cc1ccc(N2Cc3ccccc3C2=NC(=O)c2cccs2)cc1	0	·	-2	33	18
C[C@H](CO)N1C[C@H](C)[C@@H](CN(C)CC2CC2)Oc2cc(-c3ccccc3)ccc2S1(=O)=O	·	5	·	·	·
O=C(CSc1nnc(SCc2ccccc2Cl)s1)N/N=C/c1ccc(C(=O)O)cc1	-3	-2	3	10	19
Cc1ccccc1Nc1nn2c(=O)c3ccccc3nc2s1	0	38	28	43	35*
COc1ccc(Cc2c(-c3ccccc3)nc3ccc(Br)cn23)c(C)c1	·	61*	·	·	23
CCOC(=O)CC(=O)c1[nH]c(C)c(C(=O)OCC)c1C	1	·	5	49	2
COc1ccc(OC)c(NC(=O)c2cc3ccccc3o2)c1	4	17	61*	·	3
Cc1ccc(S(=O)(=O)N(C)C[C@@H]2Oc3c(NC(=O)Nc4ccc(F)cc4)cccc3C(=O)N([C@H](C)CO)C[C@@H]2C)cc1	·	-5	·	·	·
O=C(Nc1ccccc1)Nc1ccc2snnc2c1	0	32	22	·	5
Cc1cc(C)nc(NC(=O)/C=C/c2ccc3c(c2)OCO3)c1	3	48*	5	115*	44*
CNc1cc(-c2cnn(CC(C)C)c2)ncn1	3	51*	·	·	?
COc1ccc(NC(=O)Nc2cccc3c2O[C@H](CN(C)C(=O)Nc2ccccc2)[C@H](C)CN([C@H](C)CO)C3=O)cc1	·	2	·	·	·
O=c1oc2ccccc2c(Nc2cccc3ccccc23)c1[N+](=O)[O-]	3	-7	44	-8	-1
Cc1cc(/C(N)=N/OC(=O)c2cccc(Cl)c2)no1	2	·	38	·	38*
O=c1c2ccccc2nc2sc(Nc3ccc(F)cc3)nn12	3	?	8	51	29
COc1ccccc1C#Cc1cnc2c(c1)C(=O)N([C@@H](C)CO)C[C@@H](C)[C@@H](CN(C)C(=O)c1ccc3c(c1)OCO3)O2	·	6	·	·	·
COC(=O)c1ccccc1NC(=O)c1cc2ccccc2o1	1	?	9	·	-1
Cc1cc(N=Nc2c(O)c3ccccc3[nH]c2=O)ccc1N=Nc1ccc(C(=O)N(C)C)cc1	1	1	·	9	3
O=C(O)c1ccc(N/N=C2/CCCc3ccccc32)cc1	7	59*	35	42	17
O=C(CSCc1c(F)cccc1Cl)Nc1cccnc1	2	·	-1	5	0
COc1ccc(CNC(=O)C[C@@H]2CC[C@@H](NS(=O)(=O)c3cccc(OC)c3)[C@H](CO)O2)cc1	·	1	·	·	·
